{"source": "PubChem BioAssay AID372", "about": "(MTDP, 2006)", "note": "The whole screen tested about 100,000 compounds, of which about 770 (0.77%) were called active. The list comes from a sample in which actives are over-represented; it also holds similar structures and randomly drawn compounds. Values without a mark were called inactive. Cut-off read from the data, not from the text of the source: active = inhibition above about 50%; inactive = the rest."}
{"molecular_target": "Gag-Pol polyprotein (Human immunodeficiency virus type 1 group M subtype B (isolate HXB2)) (UniProt P04585)", "test": "RNase H inhibition, HIV 1 Gag Pol polyprotein, FRET biochemical assay, screening (AID 372)", "details": "HIV-1 RT RNase H, FRET RNA/DNA substrate fluorescence; at 10 µM; hits give high values"}
{"smiles": "COc1ccc(CC(=O)Nc2ccc(Br)cc2C)cc1OC", "inhibition": "50% (active)"}
{"smiles": "Cc1cccc(-n2c(C)cc(/C=N/NC(N)=S)c2C)c1", "inhibition": "56% (active)"}
{"smiles": "Cc1ccc2oc(-c3ccc(NC(=O)c4ccc5ccccc5c4)cc3)nc2c1", "inhibition": "52% (active)"}
{"smiles": "CC(CO)(CO)N=Cc1c(O)n(-c2ccccc2)c(=S)[nH]c1=O", "inhibition": "0%"}
{"smiles": "CC1=C(C(=O)OC2CCCCCCC2)C(c2ccccc2)NC(=O)N1", "note": "(stereo not given)", "inhibition": "57% (active)"}
{"smiles": "COc1ccccc1-c1c(C(F)(F)F)oc2c(CN(C)C)c(O)ccc2c1=O", "inhibition": "24%"}
{"smiles": "CCC1CCCCN1S(=O)(=O)c1ccc(Cl)c([N+](=O)[O-])c1", "note": "(stereo not given)", "inhibition": "12%"}
{"smiles": "O=C1S/C(=C/c2ccc(Br)cc2)C(=O)N1c1ccccc1", "inhibition": "0%"}
{"smiles": "CCOc1ccc(/C=C2\\SC(=NCc3ccccc3)N(Cc3ccccc3)C2=O)cc1", "inhibition": "0%"}
{"smiles": "Cc1ccc(C2(C)N(O)C(C)C(c3ccccc3)=[N+]2[O-])cc1", "note": "(stereo not given)", "inhibition": "0%"}
{"smiles": "CC(C)C(=O)NC(c1ccc(N(C)C)cc1)c1ccc2cccnc2c1O", "note": "(stereo not given)", "inhibition": "7%"}
{"smiles": "CCN(CC)c1ccc(C(=O)Nc2cc(Cl)cc(Cl)c2)cc1", "inhibition": "20%"}
{"smiles": "COc1ccc(C(=O)NC(=S)Nc2ccc3oc(-c4cccc(F)c4)nc3c2)cc1OC", "inhibition": "7%"}
{"smiles": "COC(=O)c1sccc1NS(=O)(=O)c1ccc(OC)cc1", "inhibition": "0%"}
{"smiles": "O=C(Nc1ncc(S(=O)(=O)c2ccc([N+](=O)[O-])cc2)s1)c1ccccc1Cl", "inhibition": "54% (active)"}
{"smiles": "Cc1ccc(-c2nc3ccccc3o2)cc1NC(=S)NC(=O)c1ccccc1C", "inhibition": "12%"}
{"smiles": "O=C1NC(=Nc2ccc(O)cc2)S/C1=C\\c1ccc([N+](=O)[O-])cc1", "inhibition": "4%"}
{"smiles": "COc1cccc(/C=N\\NC(=O)CNc2ccccc2C)c1", "inhibition": "5%"}
{"smiles": "CCOC(=O)C1=C(C)N=c2s/c(=C\\c3ccc(-c4cc(Cl)ccc4Cl)o3)c(=O)n2C1c1ccc(OC)cc1", "note": "(stereo not given)", "inhibition": "50% (active)"}
{"smiles": "CCOc1cc(/C=C(/C#N)C(=O)Nc2cc(Cl)ccc2Cl)ccc1O", "inhibition": "51% (active)"}
{"smiles": "O=C(Nc1ccc(-c2nc3ccccc3o2)cc1)c1ccc(-c2ccc([N+](=O)[O-])cc2)o1", "inhibition": "48%"}
{"smiles": "CN=C(Nc1ccc2c(c1)OCO2)SC1CC(=O)N(c2ccc(Cl)cc2)C1=O", "note": "(stereo not given)", "inhibition": "12%"}
{"smiles": "O=C(N/N=C/c1cc([N+](=O)[O-])ccc1Cl)c1ccc(O)cc1", "inhibition": "10%"}
{"smiles": "CCc1ccc(NC(=O)C(CC)c2ccccc2)cc1", "note": "(stereo not given)", "inhibition": "44%"}
{"smiles": "COc1ccc2ccccc2c1/C=N/NC(=O)c1ccc(-c2ccccc2)cc1", "inhibition": "13%"}
{"smiles": "COc1cc(OC)cc(C(=O)N2CCN(c3ccc([N+](=O)[O-])cc3Cl)CC2)c1", "inhibition": "9%"}
{"smiles": "O=C1N=c2ccc(Br)cc2=C1c1sc(=S)n(-c2ccc(Br)cc2)c1O", "inhibition": "15%"}
{"smiles": "CC1=NNC(=O)/C1=C\\c1cn(-c2ccccc2)nc1-c1ccc(Br)cc1", "inhibition": "14%"}
{"smiles": "COc1ccc(Nc2ccc(N)cc2)cc1", "inhibition": "19%"}
{"smiles": "Cc1cccc(OCC(=O)Nc2cccc(-c3nc4ccccc4s3)c2)c1", "inhibition": "9%"}
{"smiles": "NC(N)=NS(=O)(=O)c1ccc(NC(=S)NC(=O)/C=C/c2ccc(Br)cc2)cc1", "inhibition": "19%"}
{"smiles": "Cc1ccccc1COc1ccc(C=C2C(=O)NC(=S)NC2=O)cc1", "inhibition": "60% (active)"}
{"smiles": "O=C(COC(=O)c1ccccc1Cl)c1ccc(Cl)cc1Cl", "inhibition": "43%"}
{"smiles": "C=CCOCCN(CCOCC=C)C1=NS(=O)(=O)c2cc([N+](=O)[O-])ccc21", "inhibition": "8%"}
{"smiles": "CCOC(=O)C1=C(c2ccccc2)S/C(=C2/C(=S)C(C)(C)Nc3ccc(C(c4ccccc4)(c4ccccc4)c4ccccc4)cc32)S1", "inhibition": "27%"}
{"smiles": "Cc1ccc2nc(-c3ccc(Cl)cc3)cn2c1", "inhibition": "5%"}
{"smiles": "O=C(Nc1nccs1)c1ccc(N2C(=O)c3ccc([N+](=O)[O-])cc3C2=O)cc1", "inhibition": "31%"}
{"smiles": "CCOC(=O)c1ccccc1NC(=O)c1cnn2c1NC(c1ccccc1)CC2C(F)(F)F", "note": "(stereo not given)", "inhibition": "17%"}
{"smiles": "CCCOC(=O)C1=C(C)NC2=C(C(=O)CC(c3ccccc3)C2)C1c1ccccc1Br", "note": "(stereo not given)", "inhibition": "58% (active)"}
{"smiles": "CCOc1ccccc1OCCOc1ccc(C=O)cc1", "inhibition": "19%"}
{"smiles": "N#C/C(=C/c1cn(-c2ccccc2)nc1-c1cc2ccccc2oc1=O)C(N)=O", "inhibition": "8%"}
{"smiles": "O=C(/C=C/c1ccco1)Nc1cccc(-c2nc3ccccc3o2)c1", "inhibition": "10%"}
{"smiles": "CNC(=O)c1ccc(N(C)S(=O)(=O)c2ccccc2)cc1", "inhibition": "2%"}
{"smiles": "CC(=O)NC(NC(=S)Nc1sc2c(c1C#N)CCCC2)C(Cl)(Cl)Cl", "note": "(stereo not given)", "inhibition": "20%"}
{"smiles": "COc1cc(/C=C2\\SC(=S)N(NC(=O)c3ccccc3Br)C2=O)ccc1O", "inhibition": "18%"}
{"smiles": "Cc1cc2nn(-c3ccc(Cl)cc3)nc2cc1NC(=O)c1ccc([N+](=O)[O-])cc1Cl", "inhibition": "50% (active)"}
{"smiles": "CCCCCN1C(=O)/C(=C2\\SC(=S)N(c3ccc(Br)cc3)C2=O)c2ccccc21", "inhibition": "16%"}
{"smiles": "CCCC1CCC(c2ccc(C(=O)CCN(C)C)cc2)CC1", "note": "(stereo not given)", "inhibition": "25%"}
{"smiles": "NS(=O)(=O)c1ccc2c(c1)C1C=CCC1C(c1ccc([N+](=O)[O-])cc1)N2", "note": "(stereo not given)", "inhibition": "19%"}
{"smiles": "Cc1ccc(N(CC(=O)NC2CCCC2)S(=O)(=O)c2ccc(F)cc2)cc1", "inhibition": "5%"}
{"smiles": "CC(NC(=O)CSc1ncc(-c2ccccc2)[nH]1)c1ccccc1", "note": "(stereo not given)", "inhibition": "12%"}
{"smiles": "O=C(Nc1ccccc1C#Cc1ccccc1)c1ccc(-c2ccccc2)cc1", "inhibition": "0%"}
{"smiles": "COc1ccc(Br)cc1C(=O)NC(=S)Nc1ccc(Cl)cn1", "inhibition": "53% (active)"}
{"smiles": "Brc1ccc(-c2nc(-c3ccccc3)c(-c3ccc(Br)cc3)[nH]2)cc1", "inhibition": "17%"}
{"smiles": "CCOc1cccc(C(=O)NC(=S)Nc2ccc(-c3nc4cc(CC)ccc4o3)cc2)c1", "inhibition": "5%"}
{"smiles": "CN1C(=O)C(=Cc2ccco2)C(=O)N(C)C1=S", "inhibition": "61% (active)"}
{"smiles": "COc1ccc(C(=O)NC(=S)Nc2ccc(-c3nc4cc(C)ccc4o3)c(O)c2)cc1", "inhibition": "17%"}
{"smiles": "Cc1ccc2nc(-c3ccc(C)c(NC(=O)/C=C/c4cccc([N+](=O)[O-])c4)c3)oc2c1", "inhibition": "40%"}
{"smiles": "CC1=C(C(=O)OCCc2ccccc2)C(c2ccccc2Br)C2=C(CC(c3ccccc3)CC2=O)N1", "note": "(stereo not given)", "inhibition": "26%"}
{"smiles": "Cc1cc(Cl)ccc1OCC(=O)Nc1cc(Cl)c(Cl)cc1Cl", "inhibition": "5%"}
{"smiles": "Cc1ccc(C(=O)/C=C/c2ccc(OCc3ccccc3)cc2)cc1", "inhibition": "4%"}
{"smiles": "Cc1ccccc1N1C(=O)/C(=C\\c2cn(CC(=O)Nc3ccccc3)c3ccccc23)C(=O)NC1=S", "inhibition": "26%"}
{"smiles": "O=C(Sc1nnnn1-c1ccccc1)c1ccccc1Br", "inhibition": "0%"}
{"smiles": "O=C(Nc1nc2ccccc2n1Cc1ccc(Cl)cc1)c1ccc(Cl)cc1", "inhibition": "11%"}
{"smiles": "O=C(Nc1ccc(Nc2ccccc2)cc1)c1cccc2ccccc12", "inhibition": "50% (active)"}
